From PubChem BioAssay (NCI)
The panel holds about 83,000 compounds, 20% with a hit somewhere; the sample as a whole holds those more often.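 Cell lines were cultured in 96-well plates, exposed to a single compound concentration, and assessed for percent growth 48 hours later.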 Unmarked numbers belong to inactive results. Calls of active or inactive are those of the source. The calls were made as follows: active = growth percent below 10; inactive = the rest.

test system: MDA-MB-468 breast; assay: NCI-60 one-dose screen, 48 h (100 = growth as untreated, 0 = no growth, -100 = all killed); conditions: 10 µM unless noted

SMILES	growth
CCCCC1COc2cccc3c2N1C=C/C3=C\C(=O)n1ccc2ccccc21 (stereo not drawn)	12.3%
CCN(CC)c1ccc2[nH]c3c(C(N)=O)cc(=O)c(=O)c=3oc2c1	-38.4% (active)
CC(Cc1cccc(C(F)(F)F)c1)NCCOC(=O)c1ccccc1 (stereo not drawn)	107%
COc1ccc(C2C3=C(COC3=O)N(CCO)c3cc4c(cc32)CCC4)cc1OC (stereo not drawn)	-17.1% (active)
COc1cc(C2CC(c3ccc(C)cc3)=NN2C=O)ccc1Oc1ccnc2cc(Cl)ccc12 (stereo not drawn)	58.4%
CCCCCCCCSc1ncnc2c1ncn2CO	11.9%
COc1ccc(S(=O)(=O)N(C(C)=O)c2ccccc2/C=C/c2cc[n+]([O-])cc2)cc1	10.8%
CN(C)c1ccc2c(N(C)C)cc(N(C)C)nc2c1	7.64% (active)
